From the supplement of paper PMC7156485

system: HCC1569; experiment: H1.0 immunofluorescence intensity relative to DMSO (% of DMSO); higher = stronger H1.0 induction, active = 140 or more; details: concentration: 10 µM; 24 h
Outline: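 H1.0 nuclear intensity or cell number is expressed as percent of the plate control, with the median of replicates taken. HCC1569 and TDF cells were treated with compounds at 10 µM for 24 h at 37 °C, in triplicate, then fixed and immunostained for H1.0 with DAPI as a nuclear stain. HCC1569 values were smoothed to correct for positional effects.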
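Note: TDF is a line of transformed human dermal fibroblasts of mesenchymal origin.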

H1.0 immunofluorescence intensity, active:
COC1C=CC=C(C)C(=O)NC2=CC(=O)C=C(C2=O)C(OC)C(C)CC(OC)C(OC)C(C)C=C(C)C1OC(N)=O (configuration not stated) [Herbimycin A, Streptomyces sp.] 180
CC(=O)Oc1ccccc1C(=O)Oc1ccc(CO[N+](=O)[O-])cc1 [4-[(nitrooxy)methyl]phenyl 2-(acetyloxy)benzoate] 143

H1.0 immunofluorescence intensity, inactive:
CCCCCC=CCC=CCC=CC=CC1CCCC(=O)O1 (racemic) 103
O=C(O)Cc1ccc(O)c(O)c1 [3,4-Dihydroxyphenylacetic acid] 96.6
C1COC(NC(C2CC2)C2CC2)=N1 [Rilmenidine hemifumarate] 107
O=C(O)CCCCCCCC(=O)O [Azelaic acid] 89.8
Cc1ccc(Cl)c(Nc2ccccc2C(=O)[O-])c1Cl.[Na+] [sodium 2-(2,6-dichloro-3-methylanilino)benzoate] 102
COc1c(N2CCNC(C)C2)c(F)cc2c(=O)c(C(=O)O)cn(C3CC3)c12 (configuration not stated) [Gatifloxacin] 107
CC(C(O)c1ccc(O)cc1)N1CCC(Cc2ccccc2)CC1.CC(C(O)c1ccc(O)cc1)N1CCC(Cc2ccccc2)CC1.O=C(O)C(O)C(O)C(=O)O (configuration not stated) [Ifenprodil tartrate] 96.7
O=C1CC(c2ccc(O)cc2)Oc2cc(OC3OC(CO)C(O)C(O)C3O)cc(O)c21 (configuration not stated) [Narigenin-7-O-glucoside] 86.5
COCCc1ccc(OCC(O)CNC(C)C)cc1.COCCc1ccc(OCC(O)CNC(C)C)cc1.O=C(O)C(O)C(O)C(=O)O (racemic) 108
COc1ccccc1N1CCN(CCCNc2cc(=O)n(C)c(=O)n2C)CC1.Cl [Urapidil hydrochloride] 103
CN(C)CCOC(c1ccccc1)c1ccccc1.Cl [Diphenhydramine.HCl] 107
Clc1ccc(CON=C(Cn2ccnc2)c2ccc(Cl)cc2Cl)c(Cl)c1 [Oxiconazole] 113
Cl.c1ccc(C2CN3CCSC3=N2)cc1 (configuration not stated) [Tetramisole hydrochloride] 105
O=C(C=Cc1ccc(O)cc1)CC(=O)C=Cc1ccc(O)cc1 [Bis demethoxycurcumin] 94.4
[Cl-].[Li+] [Lithium Chloride] 88
CCCCCCCCCCCCCCCC(O)C(CO)NC(C)=O (configuration not stated) [C2 Dihydroceramide] 97
CCN(CC)CCOC(=O)C1(C2CCCCC2)CCCCC1.Cl [Dicyclomine hydrochloride] 93.1
C[N+](C)(C)CCOC(N)=O [Carbamylcholine] 99.8
OC1c2ccccc2N=C2CCCN21 (configuration not stated) [Peganole] 91.1
CC(C)Nc1cccnc1N1CCN(C(=O)c2cc3cc(NS(C)(=O)=O)ccc3[nH]2)CC1.CS(=O)(=O)O [Delavirdine mesylate] 110
CCCCCCCCCCCCC(=O)O [Tridecanoic acid] 101
O=C(OC1CC2CC3CC(C1)N2CC3=O)c1c[nH]c2ccccc12 (configuration not stated) [Dolasetron] 105
Cn1c(=O)c(-c2c(Cl)cccc2Cl)cc2cnc(Nc3ccc(N4CCOCC4)cc3)nc21 88.3
c1ccc(-c2n[nH]c3c2oc2ccccc23)cc1 126
Br.COc1ccccc1N1CCN(CCCCN2C(=O)c3ccccc3C2=O)CC1 [NAN-190 hydrobromide] 100
